This passage reports Potency results from PubChem BioAssay (NCATS).

Inconclusive results are not listed. Activity calls are given as the source filed them. The call rests on the fitted dose curve; in most records, active means well fitted inhibition curve with a large enough effect; inconclusive means small, poorly fitted or top-dose-only effect; inactive means flat fitted curve, though single readings scatter.

Common to all, as to test: qHTS profiling for inhibitors of Plasmodium falciparum proliferation (AID 504749); further: nearly all actives have a fitted effect of over 60% in size
Settings in all cases: P. falciparum in erythrocytes, SYBR Green DNA, 72 h; series mostly up to 28.7 µM
A general note: In qHTS, concentration-response curves come from the screen itself.

One assay relates to ATS189. The essentials: (§1)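 Each compound contacts P. falciparum-infected red blood cells for 72 h at 37 C; lysis buffer (Tris, EDTA, saponin, Triton X, SYBR Green I) is added and fluorescence measured next morning; values normalized to controls.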
For the next assay, the system named is CP192. The essentials: as §1
In the next assay the test system is CP247. In short, it runs like this: as §1
The subject of the next assay is CP250. In short, it runs like this:
as §1

For another assay, the system named is C2A. In short, it runs like this:
as §1

A further assay concerns CP211. The essentials:
as §1

A further assay relates to CP215. In short, it runs like this:
as §1

For a further assay, the system named is CP262. The essentials:
as §1

In the next assay the test system is CP194. In short, it runs like this:
as §1

Another assay has as its system CP238. In short, it runs like this: as §1
In another assay the test system is CP252. In short, it runs like this: as §1
Another assay concerns CP201. The essentials: as §1
The test system of another assay is CP237. In short, it runs like this: as §1
The next assay concerns CP185. The essentials: as §1
A further assay relates to CP217. In short, it runs like this:
as §1

The next assay concerns CP256. The essentials:
as §1

A further assay deals with CP260. In short, it runs like this:
as §1

The subject of another assay is ATS95. The essentials: as §1
A further assay has as its system CP191. The essentials:
as §1

In the next assay the test system is CP203. The essentials:
as §1
Potency means the concentration at half of the fitted maximal effect.

For `NC1CCN(c2nc3c(cc2F)c(=O)c(C(=O)O)cn3-c2ccc(F)cc2F)C1` (stereo not given), the Potency result in the assay with ATS189, in the assay with CP192, in the assay with CP247 and in the assay on CP250 was “inactive” in each case.
Take `CN(C)CCOC(c1ccc(Cl)cc1)c1ccccn1` (stereo not given): the Potency entry with C2A, in the assay with CP192, with CP211, in the assay on CP215, in the assay with CP250 and in the assay on CP262 was “inactive” each time.
Consider `Oc1ccc(Cl)cc1Cc1cc(Cl)ccc1O`, for which the Potency entry with C2A, with CP192, with CP194, with CP211, with CP238 and in the assay with CP250 was “inactive” throughout. The Potency entry in the assay on CP262 is “inactive”. Also, the Potency is 11.2 µM (active) in the assay on CP247 and 12.6 µM (active) in the assay on CP252.
With `CC(C)(Cc1c[nH]c2ccccc12)NCC(O)COc1ccccc1C#N` (stereo not given), the Potency entry with CP192, in the assay on CP201 and in the assay with CP215 was “inactive” in each case. In addition, the Potency in the assay on CP237 was 10 µM (active).
As to `Cc1cc2c(OCC(CNC(C)(C)C)OC(=O)c3ccccc3)cccc2[nH]1` (stereo not given), the Potency result in the assay on CP185, with CP192, in the assay on CP194, in the assay with CP201, in the assay with CP211 and with CP217 was “inactive” in each case. Moreover, the Potency result in the assay on CP238, with CP250, in the assay on CP252, in the assay on CP256 and with CP262 was “inactive” each time. Moreover, the Potency in the assay on CP237 and in the assay on CP260 was 11.2 µM (active) each time.
For `CCC(C(=O)OCCOCCN(CC)CC)c1ccccc1` (stereo not given), the Potency result in the assay on ATS95, in the assay with C2A, in the assay on CP185, with CP191, in the assay on CP192 and with CP201 was “inactive” in each case. Besides, the Potency result in the assay on CP211, in the assay with CP215, in the assay with CP217, in the assay with CP238, in the assay on CP247 and in the assay on CP250 was “inactive” throughout. Further, the Potency result in the assay on CP252, with CP256, in the assay on CP260 and in the assay with CP262 was “inactive” in each case. Moreover, the Potency in the assay with CP237 is 11.2 µM (active).
`OC(C#CCN1CCCC1)(c1ccccc1)c1ccccc1`: the Potency entry with C2A, in the assay on CP191 and in the assay on CP201 was “inactive” in each case. In addition, the Potency in the assay with CP203 is 15.1 µM (active); in the assay on CP237, 5.01 µM (active); with CP260 it was 8.91 µM (active).
For `Cc1ccc2c(Br)cc(Br)c(O)c2n1`, the Potency in the assay with CP185 was 10 µM (active); in the assay with CP194, 13.5 µM (active); with CP211 it was 15.1 µM (active); with CP215, 9.53 µM (active); in the assay with CP217, 10 µM (active); with CP247 it was 11.2 µM (active). Also, the Potency entry in the assay on CP262 is “inactive”.
Consider `NC(N)=NN=C(/C=C/c1ccc([N+](=O)[O-])o1)/C=C/c1ccc([N+](=O)[O-])o1`, for which the Potency is 10 µM (active) in the assay with ATS95; 12.6 µM (active) with C2A; 10 µM (active) in the assay on CP191; 3.55 µM (active) in the assay with CP237; 7.08 µM (active) in the assay with CP247; 11.2 µM (active) in the assay on CP250. In addition, in the assay on CP260, the Potency is 3.55 µM (active). In addition, the Potency result with CP262 is “inactive”.
As to `O=S(c1cc(Cl)cc(Cl)c1O)c1cc(Cl)cc(Cl)c1O`, the Potency with CP191 was 17.8 µM (active); in the assay with CP237, 7.08 µM (active); with CP250, 28.2 µM (active).
With `CN(C)CCN1C(=O)c2ccccc2N(C)c2ccccc21`, the Potency entry in the assay with C2A, in the assay with CP215, in the assay on CP250 and with CP262 was “inactive” throughout. Besides, the Potency in the assay on CP237 was 3.98 µM (active).
Regarding `CCNC(=O)/C=C/c1cccc(Br)c1`, the Potency entry in the assay on ATS95, with C2A, in the assay with CP185, with CP192, with CP194 and in the assay with CP201 was “inactive” in each case. The Potency result in the assay with CP203, in the assay on CP211, with CP215, in the assay on CP217, with CP237 and in the assay on CP238 was “inactive” throughout. The Potency result with CP262 was “inactive”.
Take `CCN(CC)CCOc1ccccc1C(=O)CCc1ccccc1`: the Potency result with C2A, with CP191, with CP192, with CP250, with CP260 and with CP262 was “inactive” in each case.
Take `CNCCCCOc1ccccc1Cc1ccccc1`: the Potency result with CP192 and in the assay on CP262 was “inactive” in each case. The Potency was 4.26 µM (active) in the assay with CP203 and 8.91 µM (active) in the assay with CP238.
In the case of `COc1ccc(C(=O)c2ccccc2)c(O)c1`, the Potency entry with ATS95, in the assay on C2A, in the assay with CP185, in the assay with CP192, with CP194 and with CP201 was “inactive” each time. The Potency result with CP203, with CP211, in the assay with CP215, in the assay with CP217, with CP237 and in the assay with CP238 was “inactive” in each case. Also, the Potency result with CP247, in the assay with CP252, with CP256 and in the assay on CP262 was “inactive” in each case.
As for `CN1CCN(CCC(=O)N2c3ccccc3Sc3ccc(C(F)(F)F)cc32)CC1`, the Potency result with ATS95, in the assay with C2A, in the assay on CP192, with CP194, in the assay on CP201 and in the assay on CP215 was “inactive” in each case. Moreover, the Potency result in the assay with CP217, with CP250, in the assay on CP256 and in the assay with CP260 was “inactive” throughout.
Consider `CN1CCN(c2c(F)cc3c(=O)c(C(=O)O)cn4c3c2SCC4)CC1`, for which the Potency entry in the assay on CP192, with CP194, in the assay on CP201, in the assay with CP203, with CP238 and with CP247 was “inactive” in each case. Moreover, the Potency result in the assay on CP250 and in the assay on CP262 was “inactive” each time.
As to `CC(C)(C)NC[C@H](O)COc1nsnc1N1CCOCC1`, the Potency was 5.62 µM (active) in the assay with ATS189, 7.08 µM (active) with CP191, 5.01 µM (active) in the assay on CP237 and 7.94 µM (active) in the assay on CP260. Also, the Potency result with CP201 and in the assay on CP262 was “inactive” each time.
For the compound `N/C(=N\N=C\c1ccc(Cl)cc1)N/N=C/c1ccc(Cl)cc1`, the Potency with ATS95 is 8.91 µM (active); in the assay with C2A, 8.91 µM (active); in the assay on CP191 it was 3.16 µM (active); with CP217, 8.91 µM (active); in the assay on CP237, 10 µM (active); with CP256, 10 µM (active). For the same compound, in the assay on CP260, the Potency was 3.55 µM (active). In addition, the Potency result with CP192, in the assay with CP194, in the assay with CP201, with CP203, with CP211 and with CP215 was “inactive” throughout. In the assay with CP262, the Potency result was “inactive”.
Turning to `CN1CCN(C2=Nc3cc(F)ccc3Cc3ccccc32)CC1`, the Potency result in the assay on C2A, in the assay with CP185, in the assay on CP191, in the assay on CP192, with CP201 and with CP203 was “inactive” throughout. Further, the Potency result in the assay on CP211, in the assay on CP215, in the assay with CP217, in the assay with CP238, with CP250 and in the assay with CP252 was “inactive” in each case. Further, the Potency entry in the assay on CP260 and with CP262 was “inactive” in each case. For the same compound, in the assay on CP237, the Potency is 7.08 µM (active).
For the compound `O=C(O)CCc1nc2ccccc2[nH]1`, the Potency result in the assay on CP238, in the assay with CP247 and with CP256 was “inactive” in each case.
As to `CN1CCC(OC(c2ccccc2)c2ccccc2)CC1`, the Potency result in the assay with C2A, in the assay with CP191, in the assay on CP192, with CP201 and in the assay on CP250 was “inactive” in each case. Moreover, the Potency in the assay with CP260 was 3.98 µM (active).
`CCCCCCCCCCCCCCCCO`: the Potency result with ATS95, with C2A, in the assay on CP185, in the assay on CP191, in the assay on CP192 and in the assay on CP194 was “inactive” throughout. Further, the Potency result with CP201, in the assay on CP203, in the assay with CP211, with CP215, in the assay on CP217 and in the assay on CP237 was “inactive” each time. Also, the Potency entry in the assay with CP238, with CP247, in the assay with CP250, in the assay with CP252, with CP256 and with CP260 was “inactive” each time. For the same compound, the Potency result in the assay with CP262 was “inactive”.
Consider `O=C(CCN1CCN2CCCC2C1)N1c2ccccc2Sc2ccc(Cl)cc21` (stereo not given), for which the Potency result in the assay with CP185, with CP192, with CP194, in the assay on CP201, with CP203 and in the assay with CP211 was “inactive” in each case. Besides, the Potency entry with CP250 and in the assay on CP262 was “inactive” in each case.
On to `CN(CCCN1c2ccccc2CCc2ccccc21)CC(=O)c1ccc(Cl)cc1`, for which the Potency in the assay with ATS95 is 10 µM (active); with CP217 it was 11.2 µM (active); with CP237 it was 12.6 µM (active); with CP260, 10 µM (active). Further, the Potency entry in the assay on C2A, in the assay on CP192, in the assay with CP201 and in the assay with CP262 was “inactive” in each case.
Turning to `O=C(CN1CCN(Cc2ccc3c(c2)OCO3)CC1)N1c2ccccc2Sc2ccccc21`, the Potency is 8.91 µM (active) in the assay with ATS189, 11.2 µM (active) in the assay with C2A, 11.2 µM (active) with CP217 and 8.91 µM (active) in the assay with CP260. In addition, the Potency result with CP192 and with CP201 was “inactive” throughout.
Turning to `Cc1ccc(-c2ncc(Cl)cc2-c2ccc(S(C)(=O)=O)cc2)cn1`, the Potency result in the assay with CP192, in the assay on CP194, in the assay with CP201, in the assay with CP211, with CP260 and in the assay with CP262 was “inactive” throughout.
